# Experimental data published in PubChem BioAssay AID1445 (SRMLSC, 2008).
# Out of some 220,000 compounds screened, about 910 (0.41%) were called active. The sample holds actives, similar compounds and a random draw of the others, so the mix is not that of the screen.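 The calls were made as follows: active = primary inhibition above the hit cutoff, then over 50% inhibition at one or more dose response concentrations (cut at about 23% in these data, passing the limit was not always enough); inconclusive = conflicting primary data, or primary hits not chosen for dose response; inactive = low primary inhibition, or under 50% at every dose.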 Measured potencies and affinities stand elsewhere.
# Molecular target: Aminopeptidase N (Plasmodium falciparum (isolate 3D7)) (UniProt O96935)
# Assay: P. falciparum M1AAP inhibitors, biochemical, fluorogenic H-Leu-NHMec substrate, 1536-well (AID 1445);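 also: plate controls were DMSO full reaction for no effect and no enzyme background for full effect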
# Details: recombinant M1AAP, H-Leu-NHMec fluorogenic kinetic assay; at 30 µM, stronger effect = higher value unless noted
# Chain of Aminopeptidase N (Plasmodium falciparum (isolate 3D7)) (O96935 whole entry, looked up): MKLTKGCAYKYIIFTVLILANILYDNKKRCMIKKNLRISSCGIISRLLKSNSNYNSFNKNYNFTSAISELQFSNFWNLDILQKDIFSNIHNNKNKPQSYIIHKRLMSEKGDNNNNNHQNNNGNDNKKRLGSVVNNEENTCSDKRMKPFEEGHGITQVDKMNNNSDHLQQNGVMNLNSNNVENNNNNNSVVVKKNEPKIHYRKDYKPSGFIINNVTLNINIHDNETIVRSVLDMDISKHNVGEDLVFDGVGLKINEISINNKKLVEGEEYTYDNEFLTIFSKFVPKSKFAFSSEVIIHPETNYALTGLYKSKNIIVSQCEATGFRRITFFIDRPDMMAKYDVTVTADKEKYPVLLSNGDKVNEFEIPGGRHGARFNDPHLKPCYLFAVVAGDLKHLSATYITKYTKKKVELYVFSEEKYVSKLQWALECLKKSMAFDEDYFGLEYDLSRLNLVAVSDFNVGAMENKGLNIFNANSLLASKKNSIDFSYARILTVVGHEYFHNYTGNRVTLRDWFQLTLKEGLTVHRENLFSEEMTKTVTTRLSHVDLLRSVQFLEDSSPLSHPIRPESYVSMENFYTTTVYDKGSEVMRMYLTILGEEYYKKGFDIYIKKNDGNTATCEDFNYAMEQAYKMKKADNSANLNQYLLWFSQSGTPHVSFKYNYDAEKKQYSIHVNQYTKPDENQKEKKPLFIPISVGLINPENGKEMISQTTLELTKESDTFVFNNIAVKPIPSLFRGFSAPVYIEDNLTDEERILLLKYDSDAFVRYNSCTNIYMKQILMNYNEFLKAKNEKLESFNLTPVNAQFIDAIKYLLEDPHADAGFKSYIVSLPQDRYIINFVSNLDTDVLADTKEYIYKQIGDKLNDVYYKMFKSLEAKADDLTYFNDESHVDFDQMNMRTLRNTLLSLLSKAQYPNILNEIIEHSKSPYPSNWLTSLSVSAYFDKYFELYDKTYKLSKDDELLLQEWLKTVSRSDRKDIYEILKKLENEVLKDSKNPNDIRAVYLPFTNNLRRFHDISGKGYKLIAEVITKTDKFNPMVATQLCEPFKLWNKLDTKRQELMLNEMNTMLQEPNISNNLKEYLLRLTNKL
row,Structure (SMILES),inhibition
1,O=S(=O)(Nc1nc2ccccc2nc1Cl)c1ccccc1,7.23% (inactive)
2,O=C(NCc1ccccn1)C1C2C=CC(C2)C1C(=O)Nc1ccc(F)cc1 (stereo not given),18.1% (inactive)
3,C=CCn1c(SCC(=O)/C(C#N)=C(\C)N)nc2sc(CC)cc2c1=O,5.1% (inactive)
4,Cc1cc(SCC(=O)N2CCC(c3noc4ccc(F)cc34)CC2)nc2ccccc12,7.53% (inactive)
5,CC(=O)c1ccc(OCc2cc([N+](=O)[O-])cc3c2OCOC3)cc1,0.98% (inactive)
6,CN1C(=O)S/C(=C/c2ccccc2OCc2ccc(C(=O)O)cc2)C1=O,6.59% (inactive)
7,CN(C)CCCNC(=O)c1cc(C(=O)C2CCCCC2)c[nH]1,3.52% (inactive)
8,COc1ccc(Oc2c(C)oc3c(CN(C)C)c(O)ccc3c2=O)cc1,2.59% (inactive)
9,Cc1c2c(nc3c(C(=O)NC4CCCCC4C)cnn13)CCCC2 (stereo not given),3.74% (inactive)
10,COc1cc(/C=N/NC(=O)c2cccc(NC(=O)c3ccccc3Cl)c2)ccc1O,21.6% (inactive)
11,O=C(CCC(=O)N(CC(=O)NC1CCCC1)Cc1ccc2c(c1)OCO2)Nc1ccccn1,26.2% (active)
12,CCCCn1c(NC(=O)c2ccc(Br)o2)c(S(=O)(=O)c2ccccc2)c2nc3ccccc3nc21,8.47% (inactive)
13,CCOC(=O)N1CCN(C(=O)CN2C(=O)COc3ccc(C(C)(C)C)cc32)CC1,2.47% (inactive)
14,COc1ccc(NC(=O)Nc2cccnc2)c(OC)c1,2.93% (inactive)
15,COc1cccc(NS(=O)(=O)c2ccc3c(c2)C2C=CCC2C(c2ccc(C(=O)O)cc2)N3)c1 (stereo not given),22.8% (inactive)
16,CCOC(=O)C1=C(c2ccccc2)Nc2ncnn2C1c1ccc(OC)c(OC)c1OC (stereo not given),-1.38% (inactive)
17,Cc1nc(N)sc1C(=O)N/N=C/c1ccccc1[N+](=O)[O-],5.94% (inactive)
18,COC(=O)CCC(=O)N1CCOCCOCCOCC1,3.89% (inactive)
19,O=C(CN(c1ccccn1)S(=O)(=O)c1ccccc1)Nc1ccccc1,-0.68% (inactive)
20,C/C(=N\NC(=O)COc1cccc(Cl)c1)c1ccc2c(c1)OCCO2,3.02% (inactive)
21,COc1cc(C=O)ccc1OCC(=O)N1CCCC1,-0.53% (inactive)
22,COc1cccc(/C=N/Nc2ncnc3scc(-c4ccccc4)c23)c1O,2.95% (inactive)
23,O=C(CCc1ccc(S(=O)(=O)NCc2ccccc2)cc1)NCc1cccnc1,6.09% (inactive)
24,Cc1ccc(OCC(=O)N2CCN(c3nnc(-c4ccc(C)cc4)c4ccccc34)CC2)cc1,14.1% (inactive)

row,Structure (SMILES),inhibition
1,Cc1ccc(NC(=O)C(=O)NN)cc1,3.55% (inactive)
2,CCN(CC)Cc1c(O)c(Cl)cc2c3c(c(=O)oc12)CCCC3,9.62% (inactive)
3,CN(C)c1ccc(/C=N/NC(=O)c2cccc(N3CCCC3=O)c2)cc1,4.11% (inactive)
4,CCCC(=O)N(Cc1cc2cccc(C)c2[nH]c1=O)c1ccccc1OC,0.65% (inactive)
5,C[C@H](CCC(=O)O)[C@H]1CC[C@H]2[C@@H]3C(=O)C[C@@H]4CC(=O)CC[C@]4(C)[C@H]3CC(=O)[C@]12C,7.14% (inactive)
6,CC(=O)Nc1ccc(S(=O)(=O)NNC2=NS(=O)(=O)c3ccccc32)cc1,5.01% (inactive)
7,CCOc1cc(/C=C/c2ccc3cccc([N+](=O)[O-])c3n2)cc(Cl)c1O,9.51% (inactive)
8,CCCCn1c(NS(=O)(=O)c2ccccc2)c(S(=O)(=O)c2ccc(C)cc2)c2nc3ccccc3nc21,-1.2% (inactive)
9,FC(F)(F)c1cc(-c2cccs2)nc2cc(-c3cccs3)nn12,2.78% (inactive)
10,CCCc1[nH]nc2c1C1(CCN(C(=O)OCc3ccccc3)CC1)C(C#N)=C(N)O2,3.73% (inactive)
11,Cc1cc(C(=O)N2CCC(C)CC2)on1,9.58% (inactive)
12,O=C(N/N=C/c1cc(Cl)ccc1O)c1ccc(Br)cc1,22.2% (inactive)
13,COc1ccc2c(c1)OC13CCCCC1C2C(C(=O)c1ccccc1)C(=O)N3 (stereo not given),-8.77% (inactive)
14,O=C(COc1cccnc1[N+](=O)[O-])Nc1ccccc1Sc1ccccc1,-2.34% (inactive)
15,N=C1/C(=C\c2coc3ccccc3c2=O)C(=O)N=C2SC=CN12,52.2% (inactive)
16,O=C(CSc1nnc(CCCN2C(=O)c3cccc4cccc(c34)C2=O)n1-c1ccccc1)N1CCCCC1,3.42% (inactive)
17,O=C(CCc1nnc(Cc2c[nH]c3ccccc23)o1)NC(C1CC1)C1CC1,1.78% (inactive)
18,Clc1ccc(CN2C3=NCCN3c3ccccc32)cc1,7.94% (inactive)
19,CN1CCc2c(sc(NC(=O)c3ccc(S(=O)(=O)N4CCc5ccccc54)cc3)c2C(N)=O)C1,5.03% (inactive)
20,NC(=O)Cn1c(=O)n(CCc2ccccc2)c(=O)c2c3c(sc21)CCCC3,-0.91% (inactive)
21,Cc1ccccc1-n1c(SC/C(O)=C(\C#N)c2nc3ccccc3[nH]2)nnc1-c1ccncc1,13.8% (inactive)
22,Cc1ccc(S(=O)(=O)Nc2ccccc2C(=O)OC(C)C(=O)Nc2ccc3ccccc3c2)cc1[N+](=O)[O-] (stereo not given),-0.95% (inactive)
23,O=C(N1CCOCC1)C1(c2ccc(Cl)cc2)CCCC1,-5.21% (inactive)
24,CCOC(=O)Cn1c(=O)c2c(nc(N3CCOCC3)n2C)n(C)c1=O,0.98% (inactive)

row,Structure (SMILES),inhibition
1,O=C1C(C2=NC(c3ccccn3)C3C(=O)N(c4ccccc4)C(=O)C23)=C(O)c2ccccc21 (stereo not given),3.12% (inactive)
2,Cc1ccc(-c2ccc(C3C(C#N)=C(N)Oc4n[nH]c(C)c43)o2)cc1 (stereo not given),12.9% (inactive)
3,COc1ccc(C(=O)CC(=O)c2ccccc2O)cc1OC,2.33% (inactive)
4,COc1ccc(NC(=O)C2C(=O)N(C)C3(C)CC2c2ccccc2O3)cc1 (stereo not given),9.89% (inactive)
5,COc1ccc(-c2nn(-c3ccccc3)cc2/C=C/C(=O)OCC(=O)Nc2cccc(C#N)c2)cc1,0.99% (inactive)
6,N#C/C(=C\c1ccc(O)cc1)c1nc2ccccc2o1,7.39% (inactive)
7,Cc1ccc(-n2c(-c3ccco3)n[nH]c2=S)cc1,0.43% (inactive)
8,FC(F)C(F)(F)C1=CC(c2cccs2)=NCCN1,6.95% (inactive)
9,CC(C)C(=O)N1CCC(CN=CC2=C(O)CC(C)(C)CC2=O)CC1,6.11% (inactive)
10,NC(=O)C(=O)N/N=C/c1c(F)c(F)c(F)c(F)c1F,13.6% (inactive)
11,Clc1ccc(/C=N/Nc2nnc(Cl)c3ccccc23)cc1,14.4% (inactive)
12,CC(=O)Nc1ccccc1C(=O)C(=O)Nc1cccc(C(=O)NCc2ccc(C)cc2)c1,2.5% (inactive)
13,Cc1ccc(Oc2ccc(OCC(=O)NC(C)C(=O)O)cc2)cc1 (stereo not given),12.1% (inactive)
14,CCOc1ccc(C(Nc2cccnc2)c2cc(Cl)c3cccnc3c2O)cc1 (stereo not given),-6.83% (inactive)
15,Cc1ccc(-c2nc3ccccc3c(=O)n2NC(=O)c2cccs2)cc1,5.47% (inactive)
16,COc1ccc(C(=O)N2CCC(n3c(C)nc4cc(F)ccc43)CC2)cc1,-1.13% (inactive)
17,O=C(O)CC(NC(=O)C(c1ccccc1)c1ccccc1)c1ccc(F)cc1 (stereo not given),-1.82% (inactive)
18,CN1C(=O)C(C(=O)NC(C)(C)C)C2c3ccccc3OC13CCCCC23 (stereo not given),24.3% (active)
19,Cc1ccc(CN2C(=O)N/C(=C\c3cccn3-c3cccc(C(=O)O)c3)C2=O)cc1,11.9% (inactive)
20,O=C(CCCN1C(=O)/C(=C\c2ccco2)SC1=S)Nc1ccc2ccccc2c1,11.9% (inactive)
21,COCc1cc(C)nc(OCC(=O)N/N=C/c2ccc(O)cc2O)c1C#N,-7.94% (inactive)
22,O=C(CSc1nccn1-c1cccc(Cl)c1)Nc1ccc2c(c1)OCCO2,24.5% (active)
23,Cc1nnc(SCC(=O)NCCN2C(=O)CSC2=O)s1,2.17% (inactive)
24,COc1ccccc1C(=O)Nn1c(-c2cccs2)nc2ccccc2c1=O,10.4% (inactive)

row,Structure (SMILES),inhibition
1,O=C(CSc1nc2ccccc2nc1SCC(=O)N1CCOCC1)N1CCOCC1,6.36% (inactive)
2,Cc1cccc(/C=N/NC(=O)c2cc(-c3cccnc3)nc3ccccc23)c1,5.37% (inactive)
3,O=C(Nc1ccc2c(c1)OCO2)C1CCCN(S(=O)(=O)c2cccs2)C1 (stereo not given),13.9% (inactive)
4,CCc1nnc(NC(=O)c2ccc3ccccc3n2)s1,18.2% (inactive)
5,CC(C)NS(=O)(=O)c1ccc(CCC(=O)NCc2cccnc2)cc1,3.94% (inactive)
6,CCc1nnc(NS(=O)(=O)c2ccc(NC(=S)NC(=O)/C=C/c3ccc(OC)cc3)cc2)s1,2.25% (inactive)
7,Cc1[nH]c2ccccc2c1/C=N/NC(=O)CNC(=O)c1cccs1,0.9% (inactive)
8,O=C(NCc1cccs1)C1CCN(S(=O)(=O)c2cccc3nsnc23)CC1,6.27% (inactive)
9,COC(=O)c1cc(Br)c(N)cc1OC,-6.6% (inactive)
10,COc1ccc2nc(SCC(=O)N3CCCCCC3)c(C#N)cc2c1,6.08% (inactive)
11,CC1(C)Oc2ccc3ccc(=O)oc3c2/C(=C/N)C1=O,8.41% (inactive)
12,O=C1CNC(=O)/C1=C\N1CCN(C(c2ccccc2)c2ccccc2)CC1,10.1% (inactive)
13,O=C(CCCC(=O)N(CC(=O)NC1CCCCC1)Cc1ccc2c(c1)OCO2)Nc1ccccn1,1.7% (inactive)
14,Cc1ccc(N2NC(=O)/C(=C/c3ccc(-c4ccc(Cl)c(C(=O)O)c4)o3)C2=O)cc1,5.62% (inactive)
15,COc1cc(/C=C/C(=O)O)cc(S(=O)(=O)NCc2ccco2)c1OC,4.28% (inactive)
16,C=CCn1c(O)c(N=NC(=O)OCC)c2ccccc21,12.7% (inactive)
17,CCO[C@@H]1OC(C(=O)N2CCOCC2)=C[C@H](c2ccc(C(F)(F)F)cc2)[C@H]1CCCO,2.16% (inactive)
18,CCOP(=O)(OCC)C(Nc1ccccc1)c1ccco1 (stereo not given),0.74% (inactive)
19,CCCCNC(=S)NNC(=O)CCn1cc(C)cn1,4.21% (inactive)
20,CC(=O)Nc1ccc(NC(=O)c2ccccc2S(=O)(=O)c2ccccc2[N+](=O)[O-])cc1,6.51% (inactive)
21,CCCNC(=O)C1CCN(S(=O)(=O)c2ccc(Br)cc2)CC1,0.41% (inactive)
22,O=C1CC(SC(=Nc2ccccc2)Nc2ccccc2)C(=O)N1c1ccc(Cl)c(Cl)c1 (stereo not given),-2.66% (inactive)
23,COc1ccc(C2=NN(C(=O)CCC(=O)O)C(c3cccs3)C2)cc1 (stereo not given),6.04% (inactive)
